Results filed as inconclusive are left out. Calls of active or inactive are those of the source. Calls come from the whole dose curve; as a rule, active = well fitted curve in the direction sought with a large enough effect; inconclusive = small, poorly fitted or top-dose-only effect, or another doubt; inactive = no such curve, though single readings can be large; an effect the other way counts as inactive or inconclusive. Where a SMILES comes first, the peptide text is derived from it. Bridges are numbered along the chain shown (N, C = ends). [ ]: non-standard residue; d: D form. The star is where a group is joined. X1 = CC[C@@H](C)[C@@H](N)C1=N[C@H](C(=O)*)CS1; d(aIle) = CC[C@H](C)[C@@H](N)C(=O)O; dOrn = NCCC[C@@H](N)C(=O)O
How the values were obtained:
Tov-21-G = assay: Primary qHTS to identify gynecologic anti-cancer compounds using libraries of approved drugs and bioactive compounds (AID 1345084); settings: Gynecologic cancer cell panel viability, ATPlite luminescence, 48 h; series mostly up to 57.5 µM; note: nearly all actives have a fitted effect of over 55% in size
In short: (§1)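 In this quantitative HTS, cell killing is estimated from loss of ATP-dependent luciferase light. Cells see five compound concentrations over a 48 h exposure.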

[1] = Drug repurposing screens with cells derived from glioblastoma tumor samples (AID 1345199); settings: GBM patient neurospheres viability, ATP luminescence, 48 h; note: nearly all actives have a fitted effect of over 40% in size; note: potency is the fitted concentration of half-maximal effect
In short: (§2)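 Primary testing used CD133+ neurospheres from four GBM patients, seven concentrations, 48 h exposure and ATP-based viability; confirmation added three slower-growing patient lines.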

astro = assay: as above; settings: viability, ATP luminescence, 48 h; series mostly up to 45.9 µM
In short: as §2

SKOV3 = assay: Primary qHTS to identify gynecologic anti-cancer compounds using libraries of approved drugs and bioactive compounds (AID 1345084); settings: Gynecologic cancer cell panel viability, ATPlite luminescence, 48 h; series mostly up to 57.5 µM; note: nearly all actives have a fitted effect of over 55% in size
In short: as §1

Tov112D = assay: as above; settings: Gynecologic cancer cell panel viability, ATPlite luminescence, 48 h; series mostly up to 57.5 µM
In short: as §1

[2] = at 45.9 µM (top of the series), tumour line D
[3] = at 46.1 µM (top of the series), tumour line C
[4] = at 45.9 µM (top of the series), tumour line B
[5] = at 20 µM (top of the series), tumour line C
[6] = at 21.2 µM (top of the series), tumour line D
[7] = at 21.2 µM (top of the series), tumour line B
[8] = at 21.3 µM (top of the series), tumour line A
[9] = at 46 µM (top of the series), tumour line A
% is set by controls: 0 for no effect and ±100 for the full control effect.

COc1ccc(C[C@H](C)NC[C@@H](O)c2ccc(O)c(NC=O)c2)cc1
inactive: Potency (Tov-21-G) | activity, negative = cell killing [1, 2] -10.9% | activity, negative = cell killing [1, 3] -28.7% | Potency (astro)
active: Potency ([1]; tumour line A) 17.8 µM

C[C@]12CC[C@@H]3c4ccc(OC(=O)c5ccccc5)cc4CC[C@H]3[C@@H]1CC[C@@H]2O
inactive: outcome (SKOV3) | Potency (Tov-21-G) | outcome (Tov112D) | activity, negative = cell killing [1, 4] -25.4% | activity, negative = cell killing [1, 3] -17.8%
active: Potency ([1]; tumour line A) 11.2 µM

CSc1nc2cc(Oc3cccc(Cl)c3Cl)c(Cl)cc2[nH]1
inactive: activity, negative = cell killing [1, 4] -12.6%

Nc1ccc(N=Nc2ccccc2)c(N)n1
inactive: outcome (SKOV3) | Potency (Tov-21-G) | outcome (Tov112D)

C=C1c2c(Cl)ccc(O)c2C(O)=C2C(=O)[C@]3(O)C(O)=C(C(N)=O)C(=O)[C@@H](N(C)C)[C@@H]3[C@@H](O)[C@H]12
inactive: activity, negative = cell killing [1, 5] 3.1% | activity, negative = cell killing [1, 6] -28.3%

O=C(O)Cc1cc(I)c(Oc2ccc(O)c(I)c2)c(I)c1
inactive: outcome (SKOV3) | Potency (Tov-21-G) | outcome (Tov112D) | activity, negative = cell killing [1, 5] -19.1% | activity, negative = cell killing [1, 7] 6.94% | activity, negative = cell killing [1, 6] 9.76% | activity, negative = cell killing [1, 8] -9.11%

O=C(O)CCC(=O)c1ccc(-c2ccccc2)cc1
inactive: outcome (SKOV3) | Potency (Tov-21-G) | outcome (Tov112D) | activity, negative = cell killing [1, 5] -5.86% | activity, negative = cell killing [1, 7] -10% | activity, negative = cell killing [1, 6] -17.7% | Potency (astro)

C=C1[C@H](CO)[C@@H](O)C[C@@H]1n1cnc2c(=O)[nH]c(N)nc21
inactive: outcome (SKOV3) | Potency (Tov-21-G) | outcome (Tov112D) | activity, negative = cell killing [1, 4] -13.2% | activity, negative = cell killing [1, 3] -24% | Potency (astro)

C[C@@H]1NC(=O)[C@@H](N)CNC(=O)[C@H](C2CCNC(N)=N2)NC(=O)/C(=C/NC(N)=O)NC(=O)[C@H](CNC(=O)C[C@@H](N)CCCN)NC1=O (some centres not stated)
inactive: activity, negative = cell killing [1, 5] 24.6% | activity, negative = cell killing [1, 7] -11.2% | activity, negative = cell killing [1, 6] -13.8% | activity, negative = cell killing [1, 4] -12.9% | activity, negative = cell killing [1, 2] -1.47% | activity, negative = cell killing [1, 3] -18.8% | Potency (astro)

CC(=O)NCCCS(=O)(=O)O
inactive: activity, negative = cell killing [1, 4] -1.38% | activity, negative = cell killing [1, 2] -1.99% | activity, negative = cell killing [1, 9] -10.5% | activity, negative = cell killing [1, 3] -6.16%

CCCCC(=O)O[C@H]1CC[C@H]2[C@@H]3CCc4cc(O)ccc4[C@H]3CC[C@]12C
active: Potency ([1]; tumour line A) 28.2 µM | Potency ([1]; tumour line D) 11.2 µM
inactive: activity, negative = cell killing [1, 4] -20.6% | activity, negative = cell killing [1, 3] 8.7%

Cc1cccc(Nc2ncccc2C(=O)O)c1C
inactive: activity, negative = cell killing [1, 4] -17.7% | activity, negative = cell killing [1, 2] -8.87% | activity, negative = cell killing [1, 3] -27.1%

CCCCC[C@H](O)/C=C/[C@@H]1[C@H]2C/C(=C/CCCC(=O)O)O[C@H]2C[C@H]1O
inactive: activity, negative = cell killing [1, 4] -2.96% | activity, negative = cell killing [1, 2] 0.816% | activity, negative = cell killing [1, 9] -14.4% | activity, negative = cell killing [1, 3] -18.7%

CCC[C@@H]1C[C@@H](C(=O)N[C@@H]([C@H]2O[C@H](SC)[C@H](O)[C@@H](O)[C@H]2O)[C@H](C)Cl)N(C)C1
inactive: activity, negative = cell killing [1, 4] 1.77% | activity, negative = cell killing [1, 2] -7.32% | activity, negative = cell killing [1, 9] -25.1%

O=C(O)CN(CC(=O)O)CC1=CC2C(=CC1=O)Oc1cc(O)c(CN(CC(=O)O)CC(=O)O)cc1C21OC(=O)c2ccccc21 (configuration not stated)
inactive: activity, negative = cell killing [1, 4] -10.9% | activity, negative = cell killing [1, 2] -10.1% | activity, negative = cell killing [1, 9] -21.2% | activity, negative = cell killing [1, 3] -24.7%

O=C1c2c(O)cccc2[C@H]([C@@H]2O[C@H](CO)[C@@H](O)[C@H](O)[C@H]2O)c2cc(CO)cc(O)c21
inactive: activity, negative = cell killing [1, 4] -6.89% | activity, negative = cell killing [1, 2] -4.21% | activity, negative = cell killing [1, 9] -19.8% | activity, negative = cell killing [1, 3] -2.48% | Potency (astro)

CN(C)C=Nc1c(I)cc(I)c(CCC(=O)O)c1I
inactive: activity, negative = cell killing [1, 4] -15.9% | activity, negative = cell killing [1, 2] 6.53% | activity, negative = cell killing [1, 9] -8.71% | activity, negative = cell killing [1, 3] -9.66%

CN[C@@H]1[C@H](O[C@H]2[C@H](O[C@H]3[C@H](O)[C@@H](O)[C@H](N=C(N)N)[C@@H](O)[C@@H]3N=C(N)N)O[C@@H](C)[C@]2(O)C=O)O[C@@H](CO)[C@H](O)[C@H]1O
inactive: activity, negative = cell killing [1, 4] 1.28% | activity, negative = cell killing [1, 2] -18.9% | activity, negative = cell killing [1, 9] -12% | activity, negative = cell killing [1, 3] -1.08%

CC[C@@H](C)[C@@H](N)C1=N[C@H](C(=O)N[C@@H](CC(C)C)C(=O)N[C@@H](CCC(=O)O)C(=O)N[C@@H](C(=O)N[C@@H]2CCCCNC(=O)[C@@H](CC(N)=O)NC(=O)[C@@H](CC(=O)O)NC(=O)[C@@H](Cc3cnc[nH]3)NC(=O)[C@@H](Cc3ccccc3)NC(=O)[C@@H]([C@H](C)CC)NC(=O)[C@@H](CCCN)NC2=O)[C@@H](C)CC)CS1 (X1-LE[d(aIle)][dK][dOrn][dI][dF][dH][dD][dN]; lactam 4-C)
inactive: activity, negative = cell killing [1, 5] 4.06% | activity, negative = cell killing [1, 7] -2.34% | activity, negative = cell killing [1, 6] -0.888% | activity, negative = cell killing [1, 8] -20.3% | activity, negative = cell killing [1, 4] -12.2% | activity, negative = cell killing [1, 2] -10.9% | activity, negative = cell killing [1, 9] -25% | activity, negative = cell killing [1, 3] 23.1% | Potency (astro)

O.O.O.O.O.O.O.O=S(=O)([O-])[O-].[Co+2]
inactive: activity, negative = cell killing [1, 4] -22.6% | activity, negative = cell killing [1, 2] 15.1% | activity, negative = cell killing [1, 9] -23.8% | activity, negative = cell killing [1, 3] 10.4%

Source: PubChem BioAssay (NCATS)
